Screens from PubChem BioAssay.
SMARCA2 activ: SMARCA2 (BRM) function activators, primary screen, cell-based, luminescence, high throughput; MG213 cells, MMTV-luciferase reporter, dexamethasone, overnight; activation, % at 9.1 µM; actives 1% (n = 370,000); AID 652017, 2013; in the data active means activation above about 7.8%
hcDAF12 agonist: H. contortus DAF-12 nuclear receptor activators, primary screen, cell-based, luminescence, HEK293, lit1-tk-luc reporter; HEK293 hcDAF-12 lit1-tk-luc reporter; 0% DMSO, 100% Δ7-dafachronic acid; activation, % at 6.8 µM; actives 1.4% (n = 370,000); AID 652067, 2013;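 active means activation above the mean of all tested compounds plus 3 SD, cut at about 5.5% in these data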
DAX1 inh-1: DAX1 (NR0B1) inhibitors, primary screen, cell-based, HEK293, Gal4-DAX1, luciferase luminescence. HEK293 Gal4-DAX1 luciferase reporter. inhibition, % at 6.75 µM. Nuclear receptor subfamily 0 group B member 1 (Homo sapiens), P51843. actives 0.99% (n = 340,000). AID 504766, 2011;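 active means inhibition above the mean over all tested compounds plus 3 SD, cut at about 4.2% in these data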;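 further: inhibition shows as a rise in luminescence from relieved DAX1 repression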
Target sequence (P51843 207-470 limits assumed): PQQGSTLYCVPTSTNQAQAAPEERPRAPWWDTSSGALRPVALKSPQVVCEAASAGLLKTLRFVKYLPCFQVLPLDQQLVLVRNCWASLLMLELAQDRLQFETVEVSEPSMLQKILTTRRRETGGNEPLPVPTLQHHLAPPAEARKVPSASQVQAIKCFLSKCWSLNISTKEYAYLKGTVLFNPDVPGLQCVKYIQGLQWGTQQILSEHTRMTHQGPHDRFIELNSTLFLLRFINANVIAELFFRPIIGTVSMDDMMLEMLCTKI
hgDAF12 agonist: H. glycines DAF-12 receptor agonists, primary screen, cell-based, luminescence, HEK293, GAL4 fusion, UAS-luciferase | actives 1.8% (n = 370,000) | AID 687014, 2013 | HEK293 GAL4-hgDAF12 UAS-luciferase reporter, agonist luminescence; normalized to butyrate control | Nuclear hormone receptor DAF-12 (Heterodera glycines), GAL4 fusion | activation, % at 6.8 µM;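 active means activation above a cutoff set at the mean of all screened compounds plus 3 SD, cut at about 10% in these data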
ssDAF12 agonist: S. stercoralis DAF-12 nuclear receptor activators, primary screen, cell-based, luminescence, HEK293, GRIP1 co-expression, lit1-tk-luc. Nuclear hormone receptor DAF-12 (Strongyloides stercoralis). HEK293 ssDAF-12/GRIP1 lit1-tk-luc reporter; % of 3 µM dafachronic acid response. activation, % at 6.8 µM. actives 1% (n = 370,000);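 active means activation above the mean over all tested compounds plus 3 SD, cut at about 0.9% in these data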
DAX1 inh-2: DAX1 (NR0B1) inhibitors on StAR promoter, primary screen, cell-based, luminescence, SF-1 (NR5A1), full-length DAX-1; HEK293T StAR-luciferase reporter, SF-1/DAX-1 repression relief; inhibition, % at 6.8 µM; actives 1.1% (n = 370,000);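 active means inhibition above the mean over all tested compounds plus 3 SD, cut at about 3.6% in these data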;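 further: higher inhibition means more luminescence from relief of DAX-1 repression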
Each line names hits and unclear results; the compound was inactive in the other large screens. Most compounds without a hit are left out; they make up all but 4.8% or so of the library.

C=CCNC(=S)NNC(=O)c1cccc2ccccc12	none
CC(/C=C\C=C\c1ccccc1)=N\NC(=O)c1cncc(Br)c1	none
O=C(Nc1nccs1)c1ccc(Cl)nc1	hcDAF12 agonist 5.9
O=C(CC1=NCCNC(c2ccccc2)C1)c1ccccc1O (stereo not given)	hcDAF12 agonist 5.8
NC(=O)C(=O)N/N=C1\CCc2ccccc21	hcDAF12 agonist 6.0
Cc1ccc(CNC(=O)COC(=O)c2ccc(Br)cc2)cc1	none
CC(C)CC(NC(N)=O)C(=O)OCC(=O)Nc1ccc(SC(F)F)cc1 (stereo not given)	none
COc1cccc(NC(=O)Cn2nnc(C(=O)Nc3cc(Cl)ccc3OC)c2N)c1	none
CC(=O)c1cc(C#N)c(N2CCCC2)nc1C	none
COc1ccc(CNC(=O)CNC(=O)CNS(=O)(=O)c2ccc(C)c(C)c2)cc1	ssDAF12 agonist 0.9
COc1cc(NS(=O)(=O)c2ccc3c(c2)C(C)(C)C(=O)N3C)cc(OC)c1	DAX1 inh-1 5.0
CCOC(=O)CSc1nnc(CCCCCN2C(=O)c3cccc4cccc(c34)C2=O)o1	none
CCc1ccc(N(C(=O)Cn2nnc(-c3ccccc3)n2)C(C(=O)NC2CCCCC2)c2ccccn2)cc1 (stereo not given)	hcDAF12 agonist 6.5
CC(/C=N/NC(=O)c1ccccc1F)c1ccccc1 (stereo not given)	DAX1 inh-1 6.6, hgDAF12 agonist 11.0
Cc1cc(C)cc(OCC(O)CN2CC(C)OC(C)C2)c1 (stereo not given)	DAX1 inh-1 6.5
Cc1[nH]c2ccccc2c1/C=N/Nc1ccc([N+](=O)[O-])cc1S(=O)(=O)Nc1ccc(Cl)cc1	none
O=C(c1ccccc1)N1N=C(c2ccccc2)CC1c1ccccc1 (stereo not given)	none
CN=c1scc(-c2ccc([N+](=O)[O-])cc2)n1/N=C/c1ccco1	none
NC(=O)C1CCN(C(=O)c2ccc(NS(=O)(=O)/C=C/c3ccccc3)cc2)CC1	none
COc1ccc(C(=O)CCNc2ccc(F)cc2)cc1	DAX1 inh-1 5.2
COc1cc(C(=O)NNC(=O)c2n[nH]c3ccccc23)cc(OC)c1OC	none
O=C(NC1CCCC1)C(c1ccc(F)cc1)N(C(=O)c1csnn1)C1CCCC1 (stereo not given)	DAX1 inh-1 5.9
CS(=O)(=O)c1ccc2nc(NC(=O)c3cc([N+](=O)[O-])cc([N+](=O)[O-])c3)sc2c1	none
CCOC(=O)c1c(C)[nH]c(C(=O)NCc2ccccn2)c1C	DAX1 inh-2 4.1
CC(CC(=O)NCCc1ccc(Cl)cc1)S(=O)(=O)c1ccc2c(c1)NC(=O)CO2 (stereo not given)	none
COc1ccc(-c2nnc(SCc3cccc(C)c3)n2N)cc1	none
Cc1ccc(C(=O)NNc2c3ccccc3nc3ccccc23)cc1	none
CCOC(=O)Nc1ccc2c(c1)N(C(=O)CCN(C)C)c1ccccc1CC2	none
O=C(O)c1nccnc1C(=O)Nc1ccccc1N1CCOCC1	none
COc1ccc(NC(=O)c2cccc(OC(F)F)c2)cc1Cl	hgDAF12 agonist 10.9
O=C(Cn1nc(C(=O)O)c2ccccc2c1=O)NCc1ccco1	none
O=Cc1ccccc1OCc1ccc2c(c1)OCO2	DAX1 inh-1 4.5
O=C(NC1CCCC1)C(c1ccccc1)N(C(=O)c1csnn1)c1ccccc1F (stereo not given)	DAX1 inh-1 4.7
O=C(CN(Cc1ccco1)C(=O)c1cccc(F)c1)Nc1ccccc1C(F)(F)F	DAX1 inh-2 3.7
Cc1ccc(C=NCc2ccncc2)c(O)c1	none
Cc1nn(CC(=O)NCc2ccccc2F)c(C)c1[N+](=O)[O-]	none
O=C(CCC(=O)c1ccc[nH]1)c1ccc(Cl)cc1	hcDAF12 agonist 6.0, hgDAF12 agonist 12.2
CCN1CCCC1CNC(=O)Cn1cc2c(n1)CCC(C)C2 (stereo not given)	DAX1 inh-1 4.5
COc1ccc(-c2nn(CCC#N)cc2C(=O)Nc2ccccn2)cc1OC	none
O=Cc1c(C(=O)O)n(CC(=O)O)c2ccccc12	hcDAF12 agonist 5.8
O=C(c1cccs1)N1CCN(C(=O)C2CCCO2)CC1 (stereo not given)	none
C=CCNS(=O)(=O)c1ccc(OC)c(C)c1	none
O=C(O)c1cccc(NC(=O)c2ccc(Cl)c(S(=O)(=O)N3CCCCCC3)c2)c1	hgDAF12 agonist 10.9
COC(=O)[C@@H](C)NC(=O)c1ccc2oc(CCc3ccccc3)nc2c1	hgDAF12 agonist 11
COc1cccc(C(=O)NCCC2=CCCCC2)c1OC	DAX1 inh-1 4.5
NC(=O)c1cc(C(N)=O)nc(Cl)n1	none
O=C(Nc1ccc(F)cc1)N1CCCN(c2nccc(C(F)(F)F)n2)CC1	none
O=C(Nc1ccc(Cl)c(Cl)c1)c1ccccc1	none
Clc1cccc(-c2csc(Nc3cccnc3)n2)c1	hcDAF12 agonist 5.8
O=C(/C=C/c1ccccc1)NCC1(c2ccccc2)CCOCC1	DAX1 inh-1 5.0
O=C(OCC#CCSc1nnc(-c2cccc3ccccc23)o1)c1ccsc1	hgDAF12 agonist 11.0 (no result: SMARCA2 activ, DAX1 inh-1, DAX1 inh-2)
O=C(c1ccccc1)N1CCCC(C(=O)N2CCCCCC2)C1 (stereo not given)	none
CC(C)c1cc(C(N)=O)c(NC(=O)c2cccc(COc3ccc(Cl)cc3)c2)s1	hgDAF12 agonist 13
O=C(CCc1nnc(CCCc2ccccc2)o1)NCCc1ccco1	SMARCA2 activ 7.8
Cc1cnc(NC(=O)CCc2ccccc2)s1	none
COc1ccc(-c2cc3ccccc3n2CC(O)CN2CCC(C)CC2)cc1 (stereo not given)	hcDAF12 agonist 5.7
Cc1ccc(S(=O)(=O)c2nc(-c3ccc(F)cc3)oc2SCC(=O)NCC2CCCO2)cc1 (stereo not given)	none
Cc1cc(C)n(-c2ncccc2[N+](=O)[O-])n1	none
O=C(CNS(=O)(=O)c1ccc(Br)s1)NCCc1ccc(Cl)cc1	none
Cc1ccccc1/C=C1\OC(=O)c2ccccc21	none
